“And” between values parts separate entries of the source, which are not always exact repeats. Identical values can stand only once. Inconclusive results are not listed. The source holds several records for some structures; these can differ, active in one and inactive in another. The source made the active and inactive calls. The calls were made as follows, unless noted: active = hit-call score of the fitted dose curve at least 0.9, where 1 is the maximum; inconclusive = response in the unintended direction; inactive = score below 0.9.

The nature of test [1]: CCTE_Deisenroth_DEVTOX-GLR_legacy_CellCount: (Legacy) Viability Assessment in CCTE's DevTox GLR-Endo Assay, Deisenroth Lab (AID 2284331; active = hit-call score of the fitted dose curve at least 0.9, where 1 is the maximum; inactive = score below 0.9). Conditions: actives raise or lower the signal. The essentials:
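Human pluripotent RUES2-GLR cells differentiated 48 h with two 24-h-interval exposures, 10-point 1 nM–200 uM series, 0.2% DMSO. Fixed nuclei counted by high-content imaging (5 fields/well); bidirectional fit vs DMSO, n≥4.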

Test [2] can be described thus: IUF_NPC1_cytotoxicity_72hr: Cytotoxicity Assessment at 72 hours in the Leibniz Research Institute for Environmental Medicine (IUF) Neural Progenitor Cell Proliferation Assay (NPC1) (AID 2284332).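 Also: rising LDH signal means more cytotoxicity.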 On the procedure:
IUF_NPC1 is a cell-based, multiplexed assay that uses hNPC, a human primary neural progenitor cells, with measurements taken at 72 hours after chemical dosing in a 96-well plate. Human neural progenitor cells (hNPC) are generated from human fetal brain cortex at gestational week (GW) 16-19. Grown in suspension culture and under proliferative conditions (proliferation media and growth factors), these cells represent neural progenitor cell proliferation. In the NPC1 assay, hNPC's are exposed to the test compound for 72h. Cell proliferation is assessed as an increase in sphere area using automated phase contrast imaging and as incorporation of Bromodeoxyuridine (BrdU) during DNA synthesis using a luminescence-based cell proliferation ELISA. In parallel, the cell viability is assessed using an alamar blue viability assay and the cytotoxicity using a lactate dehydrogenase dependent membrane integrity assay.IUF_NPC1_cytotoxicity_72hr is one of 4 assay components measured from the IUF_NPC1 assay. It is designed to measure cytotoxicity at 72 hrs due to loss of membrane integrity. LDH measurements are performed from medium supernatants of each well and are based on the reduction of resazurin to resorufin measured as fluorescence signal (relative fluorescence unit) in a multiplate reader. […]

For test [3], the system named is SRY-box transcription factor 17 (SOX17) Protein Expression, Deisenroth Lab, SOX17 (gene 64321). The test can be described thus: CCTE_Deisenroth_DEVTOX-GLR_legacy_Sox17: (Legacy) CCTE's DevTox GLR-Endo Assay Evaluation of SRY-box transcription factor 17 (SOX17) Protein Expression, Deisenroth Lab (AID 2284341; active = hit-call score of the fitted dose curve at least 0.9, where 1 is the maximum; inactive = score below 0.9). The following applies: actives raise or lower the signal. The essentials:
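RUES2-GLR human pluripotent cells differentiated toward endoderm for 48 h, dosed twice at 24 h intervals (1 nM–200 uM, 10 points). Imaging gives % SOX17+ cells (intensity >5x BMAD above pluripotent control median); bidirectional fit versus 0.2% DMSO.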

For another test, the system named is SERPINA7 (gene 6906). The test can be described thus: CCTE_GLTED_hTBG: CCTE's human Thyroxine-binding Globulin (TBG) Inhibition Assay, Great Lakes Toxicology and Ecology Division (GLTED) Lab (AID 2284343).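 Also: active chemicals lower fluorescence versus DMSO baseline by displacing probe.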 The essentials:
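Cell-free binding assay in which human TBG is incubated with test chemical for 2 hours and displacement of the fluorescent probe ANSA is read at 380 nm excitation/475 nm emission. Activity is fitted against DMSO as the negative control.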

Test [4] in a line: CCTE_Mundy_HCI_iCellGluta_NOG_NeuronCount: CCTE's Neurite Outgrowth Assay in iCellGluta cells for Neuron Count, Mundy Lab (AID 2284340).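 Also: cells fixed about 48 h after compound addition.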 The essentials:
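Neuron count read by automated high-content imaging of Hoechst 33342 and betaIII-tubulin/Alexa Fluor-488 labelling in human iPSC glutamatergic neurons. Activity fitted relative to DMSO.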

A short description of test [5]: CCTE_Mundy_HCI_iCellGluta_NOG_NeuriteCount: CCTE's Neurite Outgrowth Assay in iCellGluta cells for Neurite Count, Mundy Lab (AID 2284342).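 Also: chemical exposure about 48 hours starting 2 hours after plating.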
The nature of test [6]: VALA_MIGHUV1_ScratchOnly_WoundArea: VALA Sciences human Umbilical Vein Endothelial Cell Migration (MIGHUV) Assay, Area of Scratch Wound Inhibited Recovery (AID 2284336). The essentials:
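HUVEC monolayers (9000 cells/well) were scratched after 24 h, dosed within 30 min (six concentrations, triplicate, 0.1% DMSO), allowed 24 h recovery, then fixed. Hoechst-stained nuclei in the wound imaged; cytochalasin D as reference.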

A short description of test [7]: VALA_TUBHUV_Agonist_TubuleLength: VALA Sciences human Umbilical Vein Endothelial Tubule Formation (TUBHUV) Agonism Assay (AID 2284337). The essentials:
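HUVEC co-cultured with fibroblasts (1:3) 3 days in 10 ng/ml VEGF, then 3 days with compound plus VEGF; 0.1 % DMSO neutral control. Fixed, nuclear and CD31 stained; tubule length by fluorescence imaging.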

Test [8] is described as follows: VALA_TUBIPS_Agonist_CellCount: Viability Assessment in the VALA Sciences human iPS-derived Endothelial Tubule Formation (TUBIPS) Agonism Assay (AID 2284338). As for the experimental part:
VALA_TUBIPS_Agonist is a cell-based, multiplexed assay that uses human iPS-derived endothelial cells (iPSC). Measurements were taken 72 hours after chemical dosing in a 96-well plate.VALA_TUBIPS_Agonist_CellCount is the one of two assay components measured from the VALA_TUBIPS_Agonist assay. It is designed to make measurements of viability, a form of viability reporter, as detected with fluorescence intensity signals by HCS Fluorescent Imaging technology. Data from the assay component VALA_TUBIPS_Agonist_CellCount was analyzed at the endpoint, VALA_TUBIPS_Agonist_CellCount, in the positive analysis fitting direction relative to DMSO as the negative control and baseline of activity. Using a type of viability reporter, loss-of-signal activity can be used to understand viability. To generalize the intended target to other relatable targets, this assay endpoint is annotated to the cell cycle intended target family, where the subfamily is cell count.
This HUVEC-HDF assay was designed to detect chemical suppression of tubulogenesis, i.e. antagonism. To measure tubulogenesis antagonism, HUVEC cells were co-cultured with HDF cells at a 1:3 ratio for 3-days in 10 ng/ml VEGF (i.e., favorable conditions with growth factors), then changed to assay medium containing 10 ng/ml VEGF and ToxCast compounds for an additional 3-day period. […]

Test [9] can be described thus: VALA_TUBIPS_Antagonist_CellCount: Viability Assessment in the VALA Sciences human iPS-derived Endothelial Tubule Formation (TUBIPS) Antagonism Assay (AID 2284335).

For orientation: AC50 means the concentration giving half of the maximal activity seen. On to `CC1=C(/C=C/C(C)=C/C=C/C(C)=C/C(=O)O)C(C)(C)CCC1`, for which the AC50 in [1] is 4.44 µM (active); in test [3], 0.109 µM (active). Besides, the call in test [2] was inactive.

As for `CC[C@H](c1ccc(O)cc1)[C@@H](CC)c1ccc(O)cc1`, the AC50 in the test on SERPINA7 (gene 6906) was 8.97 µM (active).

As to `NC(=O)N1C(=O)C(C(=O)c2cc(Cl)cs2)c2cc(F)c(Cl)cc21` (stereo not given), the half-maximal activity concentration (AC50) in the test on SERPINA7 (gene 6906) was 7.27 µM (active).

For the compound `CC(C)(C)CC(C)(C)c1ccc(O)c(-n2nc3ccccc3n2)c1`, the AC50 with SERPINA7 (gene 6906) was 16.3 µM (active).

In the case of `Cc1cc(C)c(O)c(C)c1`, the compound was classed as inactive with SERPINA7 (gene 6906).

Take `C[C@@H]1C[C@H]2[C@@H]3CCC4=CC(=O)C=C[C@]4(C)[C@@]3(F)[C@@H](O)C[C@]2(C)[C@@]1(O)C(=O)COP(=O)(O)O`: the call in [1] and in [3] was inactive.

Consider `O=[N+]([O-])c1ccc(O)cc1`, for which, in the test on SERPINA7 (gene 6906), the AC50 was 33.3 µM (active) and 47.2 µM (active).

`CC(O)CO` (stereo not given): the compound was classed as inactive in test [1] and in test [3].

As for `CC#C[C@]1(O)CC[C@H]2[C@@H]3CCC4=CC(=O)CCC4=C3[C@@H](c3ccc(N(C)C)cc3)C[C@@]21C`, the call in test [2], in test [4] and in [5] was inactive. Besides, the AC50 is 27.3 µM (active) in test [4] and 58.9 µM (active) in [5].

Turning to `O=C(O)Cc1cc(I)c(Oc2cc(I)c(O)c(I)c2)c(I)c1`, the compound was classed as inactive in test [6], in test [7] and in [8]. For the same compound, the AC50 with SERPINA7 (gene 6906) was 0.0197 µM (active).

For the compound `ClC1=C(Cl)C(Cl)(Cl)C(Cl)=C1Cl`, the AC50 in the test on SERPINA7 (gene 6906) is 23.9 µM (active).

For the compound `COc1ccc([N+](=O)[O-])cc1N`, the AC50 with SERPINA7 (gene 6906) was 50 µM (active).

For the compound `OCCC(F)(F)C(F)(F)C(F)(F)C(F)(F)C(F)(F)C(F)(F)F`, the call in [4] and in test [5] was inactive.

Regarding `O=C(O)c1ccccc1C(c1ccc(O)cc1)c1ccc(O)cc1`, the AC50 with SERPINA7 (gene 6906) was 49.9 µM (active).

Regarding `C=C(C)C(=O)OCCC(F)(F)C(F)(F)C(F)(F)C(F)(F)C(F)(F)C(F)(F)F`, the result in [4] and in test [5] was inactive.

`CCCCCCCCCCCCc1ccccc1S(=O)(=O)O`: the compound was classed as inactive in [9] and in [6]. In addition, the AC50 in test [7] was 15.6 µM (active); in test [8] it was 1.5 µM (active); in the test with SERPINA7 (gene 6906) it was 4.89 µM (active).

Turning to `CC[C@H](C)[C@@H](C(=O)O)n1sc2ccccc2c1=O`, the AC50 with SERPINA7 (gene 6906) was 18.2 µM (active).

In the case of `OCCC(F)(F)C(F)(F)C(F)(F)C(F)(F)C(F)(F)C(F)(F)C(F)(F)C(F)(F)F`, the call in [5] was inactive.

(Values after PubChem BioAssay (EPA / NIEHS).)
